G9a block: blocks human histone lysine methyltransferase G9a; G9a H3K9 monomethylation, AlphaScreen, 2 h; Potency, µM (top dose mostly 102 µM), without a hit: at the highest dose activity, negative = inhibition, most hits filed as inhibitors; hit rate 8.8% among 350,000; further: on the % scale 0 is the no-effect control and ±100 the full control effect; nearly all actives have a fitted effect of over 75% in size
Target sequence (Q96KQ7 913-1193 limits assumed): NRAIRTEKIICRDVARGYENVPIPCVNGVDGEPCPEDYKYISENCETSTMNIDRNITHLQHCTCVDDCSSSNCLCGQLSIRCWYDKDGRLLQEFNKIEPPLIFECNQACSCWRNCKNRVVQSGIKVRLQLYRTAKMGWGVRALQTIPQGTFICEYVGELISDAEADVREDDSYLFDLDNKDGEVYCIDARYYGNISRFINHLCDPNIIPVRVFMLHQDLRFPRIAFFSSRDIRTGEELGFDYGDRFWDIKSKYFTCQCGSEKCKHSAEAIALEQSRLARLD
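AlphaScreen read-out: biotin-H3K9 peptide (500 nM) methylation by 20 nM enzyme with 20 uM SAM, 2 h at room temperature after 15 min compound preincubation; anti-monomethyl H3K9 antibody plus donor/acceptor beads, 10 min dark.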
BAZ2B inh: blocks human BAZ2B; Q9UIF8; AID 504333; Potency, µM (highest dose often 114 µM), for the others: at the highest dose activity change, negative = inhibition, actives largely listed as inhibitors; AlphaScreen BAZ2B-H3K14Ac peptide displacement; hit rate 4.4% among 360,000; further: on the % scale 0 is the no-effect control and ±100 the full control effect; nearly all actives have a fitted effect of over 60% in size
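Inhibition is scored as reduced AlphaScreen emission. The BAZ2B/b-H3(5-23)K14Ac complex (50 nM each) in PBS pH 7.4, 0.01% Tween-20 meets compound (up to 110 uM) for 30 min at RT before bead addition.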
PLK1 PBD inh: inhibitors of human PLK1 polo-box domain binding | P53350 | Plk1 PBD binding of FITC phosphopeptide, fluorescence polarization | Potency, µM, without a hit: max response, negative = inhibition, hits mostly inhibitors | hit rate 2.8% among 360,000 | AID 720504; further: series mostly up to about 57 µM; on the % scale 0 is the no-effect control and ±100 the full control effect; nearly all actives have a fitted effect of over 65% in size
HP1b binding inh: blocks HP1-beta chromodomain binding to methylated histone tails | AlphaScreen HP1-beta / biotin-H3K9me3 peptide binding | Potency, µM (top dose mostly 114 µM), for the others: top-dose activity change, negative = inhibition, actives largely listed as inhibitors | hit rate 0.56% among 390,000 | AID 540317; further: nearly all actives have a fitted effect of over 70% in size
Target sequence (P83916 whole entry, looked up): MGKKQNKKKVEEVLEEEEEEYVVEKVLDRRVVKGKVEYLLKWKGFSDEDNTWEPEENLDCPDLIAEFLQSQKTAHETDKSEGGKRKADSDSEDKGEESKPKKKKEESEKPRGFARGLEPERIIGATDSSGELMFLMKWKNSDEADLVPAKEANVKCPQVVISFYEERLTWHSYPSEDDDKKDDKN
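AlphaScreen: HP1-beta (50 nM) preformed 30 min with biotin-H3(1-18)K9me3 peptide (50 nM) in PBS pH 7.4, 0.01% Tween-20. Compound added for 30 min at RT, then streptavidin donor/nickel chelate acceptor beads (10 ug/mL) for 30 min.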
ALOX12 inh: ALOX12 (human) lipoxygenase inhibition; purified 12hLO, xylenol orange hydroperoxide absorbance; Potency, µM (doses to about 108 µM), inactives show at the top dose activity change, negative = inhibition, usual class: inhibitors; hit rate 1.1% among 580,000; further: on the % scale 0 is the no-effect control and ±100 the full control effect
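Purified human 12hLO at 150 nM in 25 mM Hepes, 0.01% Triton X-100, pH 7.0, preincubated 15 min at room temperature with compound. Reaction started with 40 uM arachidonic acid, 30 min at room temperature. Hydroperoxide measured by Fe-xylenol orange, 573/405 nm absorbance ratio.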
JMJD2A Tudor: JMJD2A Tudor domain (human) inhibition; O75164; AlphaScreen JMJD2A-Tudor / H3K4me3 peptide binding; Potency, µM (doses to about 114 µM), for inactives: at the top dose activity change, negative = inhibition, actives largely listed as inhibitors; AID 504339; hit rate 4.4% among 390,000; further: on the % scale 0 is the no-effect control and ±100 the full control effect; nearly all actives have a fitted effect of over 50% in size
Numbers without * were called inactive; i = inactive; ? = inconclusive; . = no result given; ! = not confirmed by another sample; [ ] = another dose, or the depositor's remark. Hits are enriched below; roughly 9% of the tested compounds scored in any of these assays. The call rests on the fitted dose curve; in most records, active means well fitted curve in the direction sought with a large enough effect; inconclusive means small, poorly fitted or top-dose-only effect, or another doubt; inactive means no such curve, though single readings can be large; an effect the other way counts as inactive or inconclusive. Potency means the concentration at half of the fitted maximal effect.

SMILES	G9a block	BAZ2B inh	PLK1 PBD inh	HP1b binding inh	ALOX12 inh	JMJD2A Tudor
O=C(c1cc2c(cc1Br)OCCCO2)N1CCCCC1	28.1%[59 µM]	3.9%	-1.6%	44.6%	0.8%	-11.7%[57.1 µM]
S=c1nc(C2CC2)[nH]c2ccccc12	?	-6.0%	23.8µM*	-10.0%	-24.9%	?
COCc1cc(=O)n(CC(=O)Nc2cc(C(F)(F)F)ccc2Cl)c(N2CCOCC2)n1	.	.	.	.	24.5%	.
CSc1ccc(S(=O)(=O)NCc2ccc(C)cc2)cc1	49.3%[59 µM]	11.3%	-7.4%	73.0%	5.5%	-11.3%
CCN(CC(=O)Nc1c(F)cccc1F)C(=O)c1cc([N+](=O)[O-])ccc1N1CCCCC1	14.1µM*	-6.7%	-2.7%	9.2%	3.0%	-20.3%
O=C(O)c1ccccc1C(=O)NNc1ccc(Cl)cc1Cl	2.82µM*	-28.0%	?	34.9%	?	-8.8%
CCn1ccnc1CNCc1cn(-c2cc(C)ccc2C)nc1-c1ccccc1	-10.2%	39.8µM*	?	10.1%	-0.5%	?
O=C(Nc1cccc(Cl)c1)c1c(NC(=O)C(F)(F)F)sc2c1CCCC2	3.98µM*	50.1µM*	.	?	?	79.4µM*
COc1ccc(C(C)(C)C)cc1NC(=O)C1C2C=CC(C2)C1C(=O)O (stereo not given)	50.1µM*	-34.7%	-2.0%	17.0%	-1.1%	-13.2%
O=[N+]([O-])c1cc2c(cc1/C=N\NS(=O)(=O)c1ccccc1)OCO2	3.98µM*	-5.0%	-16.7%	22.8%	-20.5%	-11.2%
O=C1CO[C@H]2CN(Cc3ccc4c(c3)OCO4)C[C@H]2N1Cc1ccccn1	.	.	.	.	31.5%[176 µM]	.
O=C(NCCCO)c1cc2c(cn1)[nH]c1ccccc12	9.1%	?	1.3%	34.6%	20.5%	-20.4%
COc1cc(CN2CCSCC2)c([N+](=O)[O-])cc1OC	.	?	-8.1%	?	-19.7%	2.24µM*
CC(=O)c1c(C)nc(-c2ccc(OCC(=O)Nc3ccc(F)cc3)cc2)n1O	17.8µM*	-26.0%	-6.3%	22.9%	-11.6%	-13.0%
COc1cccc(/C=C2/CCC(CN(C)C)C2=O)c1 (stereo not given)	.	.	3.36µM*	?	?	79.4µM*
CCOC(=O)c1c(C)c(-c2ccccc2)n(CC(=O)N2CCN(C)CC2)c1C	70.8µM*	-7.0%	-17.4%	10.4%	11.5%	-28.9%
COC(=O)c1sccc1NC(=O)CSCCc1ccccn1	?	9.4%	-5.4%	31.2%	19.0%	10.5%
CN(C(=O)CSc1nnc(-c2cccc(F)c2)n1N)C1CCS(=O)(=O)C1 (stereo not given)	-23.0%	13.6%	-13.0%	25.5%	10.9%	-12.2%
CCc1ccc(CNC(=O)CN(c2ccc(C)cc2)S(=O)(=O)N(C)C)cc1	10.8%[59 µM]	0.1%	.	36.7%	-9.9%	-4.6%
CCOc1ccc(CCNS(=O)(=O)c2cnc[nH]2)cc1OCC	-46.8%[12.7 µM]	4.0%	26.7µM*	-4.4%	4.4%	-13.7%[11.4 µM]
N=C1/C(=C\c2ccc(Br)o2)C(=O)N=C2SC(CC(=O)N3CCOCC3)=NN12	12.9%[12.7 µM]	50.1µM*	-28.0%	22.7%	-28.6%	89.1µM*
O=C(C[n+]1ccccc1)N/N=C/c1c(F)cccc1Cl	-3.8%	56.2µM*	-4.8%	27.6%	3.5%	-11.0%
O=C(/C=C(\Nc1cccc(C(F)(F)F)c1)c1ccccc1)c1ccccc1	.	.	.	.	-11.4%	.
Cc1ccc(NC(=S)NNC(=S)NCc2ccccc2)cc1	?	-22.9%	29.9µM*	-8.8%	-3.7%	?
CCN(CC)CC(=O)Nc1ccc2c(c1)N(C(=O)CN(CC)CC)c1ccccc1CC2	56.2µM*	0.6%	-3.6%	32.7%	-2.1%[57.4 µM]	-14.4%
SMILES	G9a block	BAZ2B inh	PLK1 PBD inh	HP1b binding inh	ALOX12 inh	JMJD2A Tudor
O=C(COc1ccc(-c2nnc3n2CCCC3)cc1)Nc1ccc(Br)cc1	.	.	.	.	4.5%	.
CCCn1ccc2c(OCC(=O)Nc3ccccc3C(F)(F)F)cccc2c1=O	.	.	.	.	9.9%	.
Cc1cccc(C(=O)NC(=S)Nc2ccc(S(=O)(=O)N(C)c3ccccc3)cc2)c1	?	-3.4%	-15.4%	-8.6%	?	-25.1%
CCOC(=O)c1ccc(OS(=O)(=O)c2ccccc2)c(OC)c1	5.3%[59 µM]	64.6%	26.7µM*	69.4%	1.7%	89.1µM*
CC(C)(C)NNC(=S)Nc1cccc(C(F)(F)F)c1	9.0%	-1.0%	-5.3%	-1.5%	-7.8%	-16.9%
CCOC(=O)C1=C(Nc2ccccc2)OCC1=O	2.0%[59 µM]	8.3%	-1.4%	30.8%	0.0%	-18.7%
Cc1ccc(S(=O)(=O)N2CCOCC2)cc1NC(=O)CNC(C)c1ccccc1 (stereo not given)	.	.	-3.1%	?	-16.6%	1.26µM*
Cc1cccc(NC(=O)CSCC(=O)Nc2ccccc2N2CCCC2)c1	?	35.5µM*	-11.6%	-5.4%	92.4%	?
Cc1cc(NC(=O)CN2CCN(c3cccc(Cl)c3)CC2)no1	-4.2%	-17.7%	1.3%	16.4%	0.0%	-14.4%
CCN1C(=O)/C(=C/N(C(C)=O)c2ccccc2)N(c2ccccc2)C1=S	?	-37.4%	-16.5%	17.7%	18.5%	-20.0%
CCOC(=O)c1cnc2c(Cl)cc(Cl)cc2c1NCCCN1CCOCC1	-5.8%[0.501 µM]	?	13.4µM*	30.0%	2.4%	-7.5%
O=C(CSc1nnnn1Cc1ccccc1)NCC(=O)c1ccccc1	4.5%[12.7 µM]	-0.7%	0.9%	52.5%	0.7%	3.3%
c1cc2c(cc1NC1CCCCCC1)OCO2	7.94µM*	39.8µM*	-23.7%	?	-2.1%	50.1µM*
O=C(CCc1nc(-c2ccccc2Cl)no1)NC1CCCC1	56.1%	-0.8%	-9.0%	43.1%	336.5%	-9.6%
O=C(NCCc1ccc(Cl)cc1)C1CCN(S(=O)(=O)N2CCC3(CC2)OCCO3)CC1	15.9%	-5.7%	-0.6%	22.9%	-10.7%	-4.1%
CCOC(=O)C1=C(C)N=c2s/c(=C\c3ccc(OC(C)=O)cc3)c(=O)n2C1/C=C/c1ccccc1 (stereo not given)	20.4%[59 µM]	12.1%	5.8%	27.5%	-27.1%	-0.7%
COc1cc(-c2noc(C)c2C#CC2(N)CCCCC2)cc(OC)c1OC	14.1µM*	?	-9.2%	24.4%	-0.9%	-23.6%
CCCn1c(SCC(=O)NC(=O)NC(C)(C)C)n[nH]c1=O	4.5%	-13.1%	26.7µM*	25.5%	0.7%	-24.2%
CCOC(=O)N1CCN(C(=S)NC(=O)c2ccc(F)c(F)c2)CC1	44.7µM*	-23.7%	-3.3%	36.7%	-13.2%	-8.8%

Screening data: PubChem, National Center for Advancing Translational Sciences (NCATS)
